Shown are actives, neighbours in structure and some others; about 1.3% of the full set was active somewhere.
PKA-R2B activ: activates the human PKA-R2B holoenzyme complex; P22694+P31323; PKA-R2B holoenzyme dissociation, Cy5-IP20 fluorescence polarization; R2B truncated from residue 108, S112A mutant; 0% DMSO only, 100% 113 µM cGMP; activation, % at 11.4 µM; hit rate 0.079% among 340,000; AID 504700;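 active = activation above a cutoff set at the mean over all compounds plus 3 SD, cut at about 18% in these data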;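 also: higher means more holoenzyme dissociation and a rise in polarization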
Target sequence (P31323 whole entry, looked up, other chains not shown, the tested form may be a part): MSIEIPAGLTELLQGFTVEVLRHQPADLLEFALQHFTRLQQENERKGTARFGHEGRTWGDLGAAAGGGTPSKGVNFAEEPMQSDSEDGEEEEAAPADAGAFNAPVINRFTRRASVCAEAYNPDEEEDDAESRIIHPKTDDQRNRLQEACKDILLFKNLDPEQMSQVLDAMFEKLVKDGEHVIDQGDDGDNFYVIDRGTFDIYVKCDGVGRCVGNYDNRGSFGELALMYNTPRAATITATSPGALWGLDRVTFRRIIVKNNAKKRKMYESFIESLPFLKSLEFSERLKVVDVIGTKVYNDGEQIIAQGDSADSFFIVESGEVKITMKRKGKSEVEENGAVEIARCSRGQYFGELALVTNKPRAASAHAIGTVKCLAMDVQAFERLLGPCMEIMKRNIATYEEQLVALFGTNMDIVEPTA
PKA-R1A activ: activators of PKA-R1A complex. PKA-R1A dissociation, Cy5-IP20 fluorescence polarization; scaled: DMSO 0%, 113 µM cGMP 100%. P00514+P68181. hit rate 0.083% among 340,000. AID 504707. activation, % at 11.4 µM;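 active = percent activation above the mean of all tested compounds plus 3 SD, cut at about 19% in these data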;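 also: higher means more PKAc released from R1A so a rise in polarization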
Neddylation inh: inhibitors of human cullin neddylation; TR-FRET cullin neddylation, biochemical; P61081+Q13564; hit rate 0.58% among 360,000; inhibition, % at 25 µM; AID 651699; in the data active = inhibition above about 36%
Rpn11 inh: inhibitors of human proteasome Rpn11; calls only at 20 µM; hit rate 0.59% among 360,000; human 26S proteasome, Ub4-pepOG fluorescence polarization; 20S core pre-blocked with epoxomicin; O00487; AID 588493;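 active = inhibition at 20 µM, scaled to each plate's controls, above about 33%, limit read from the data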
Neddyl inh conf: confirmation of human cullin neddylation inhibitors. calls only at 25 µM. shares compounds with Neddylation inh. hit rate 13% among 1,800. AID 652217. TR-FRET cullin neddylation biochemical assay; in the data active = inhibition above about 40%;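 also: neddylation substrate is the cullin 1 ring ligase complex with SKP2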
The depositor's hits bear a star; i = inactive; nt = not tested or not shown; + = active, no number.

SMILES | PKA-R2B activ | PKA-R1A activ | Neddylation inh | Rpn11 inh | Neddyl inh conf
CCc1c(C)c2ccc(OC(C)C(=O)NC(Cc3c[nH]c4ccc(O)cc34)C(=O)O)c(C)c2oc1=O (stereo not drawn) | -3 | -11 | 46* | i | +
CCCCC[n+]1ccn(-c2nc3ccccc3nc2[N-]S(=O)(=O)c2ccc(C)cc2)c1 | -9 | -18 | 43* | i | i
CCOC(=O)N1CCC(Nc2cc(C)nc3c(-c4ccccc4OC)c(C)nn23)CC1 | -13 | -6 | 40* | i | i
Cc1ccccc1N(CC(=O)NCc1ccccc1)C(=O)CCC(=O)Nc1nccs1 | 5 | 1 | 4 | i | nt
COc1ccc(C(=O)OCC(=O)c2ccc(C3CCCCC3)cc2)cc1 | -4 | 4 | -20 | i | nt
COCCn1c(=N)c(S(=O)(=O)c2ccc(F)cc2)cc2c(=O)n3ccccc3nc21 | 6 | -5 | 55* | i | i
COc1ccccc1NC(=O)CCSc1nc(C)cs1 | -9 | -6 | 4 | i | nt
COc1cc(/C=C/C2=NNC(=O)CC2)cc(OC)c1OC | 1 | -10 | 41* | i | i
Cc1cccn2c(=O)c(C=Nc3ccccc3)c(NCCO)nc12 | -2 | -8 | 46* | i | i
Cc1sc2nc3ccc(NCc4ccco4)nn3c(=O)c2c1C | -11 | -8 | 39* | i | nt
Cc1sc(NC(=O)c2ccco2)c(C(c2ccncc2)N2CCOCC2)c1C (stereo not drawn) | -5 | 0 | 2 | i | nt
Cc1cc(C(=O)CN2C(=O)C(=O)N(Cc3ccccc3)C2=O)c(C)n1CC1COc2ccccc2O1 (stereo not drawn) | 17 | -7 | -22 | i | nt
CCCCNc1ncnc2[nH]ncc12 | -4 | -2 | 13 | i | nt
CCCCC(=O)N(C)c1c(CC)nc2c(OCC(=O)c3ccc(F)cc3)cccn12 | nt | nt | 9 | i | nt
Cc1ccc(-c2nc(SC(C)C(=O)N3CCOCC3)n[nH]2)cc1 (stereo not drawn) | 4 | -4 | -4 | i | nt
Cc1nc(SCC(=O)CC(=O)OC(C)C)c(C#N)c(C)c1C | 5 | -1 | 18 | i | nt
Cc1c(Cl)ccc2sc(NC(=O)c3ccco3)nc12 | -12 | -21 | 42* | i | i
NC(=O)c1c(NC(=O)c2cccc(N3C(=O)CCC3=O)c2)sc2c1CCCCC2 | 12 | 6 | 52* | i | nt
CC(Nc1ccc2c(c1)OCCO2)C(=O)N1c2ccccc2CC1C (stereo not drawn) | -16 | 4 | 8 | i | nt
CCN(CC)C(=O)c1sc2nc(-c3ccncc3)[nH]c(=O)c2c1C | -6 | 13 | 39* | i | +
COc1ccc(-n2ncc3c2CC(C)(C)CC3NC(=O)c2cn[nH]c2)cc1 (stereo not drawn) | 11 | -5 | 1 | i | nt
Cc1ccc(-c2ccc(CCC(=O)O)n2CC(=O)O)cc1 | 2 | -2 | 42* | i | nt
CCCC(=O)Nc1cccc(NC(=O)c2cccc([N+](=O)[O-])c2C)c1 | 1 | -2 | -7 | i | nt
COc1ccc(Nc2nc(-c3ccncc3)nc3ccccc23)cc1 | 7 | 6 | 43* | i | i
O=C(N/C=C/c1ccco1)OCc1ccccc1 | 0 | -1 | 5 | + | nt
SMILES | PKA-R2B activ | PKA-R1A activ | Neddylation inh | Rpn11 inh | Neddyl inh conf
O=C(NC1CCCCC1)N(CCN1CCOCC1)Cc1cc2cc3c(cc2[nH]c1=O)OCCO3 | -5 | 1 | 47* | i | +
COc1cccc(CNc2nc3nc(C)cc(=O)n3[nH]2)c1 | 13 | 5 | 1 | i | nt
CC(C)(C)OC(=O)C[C@@H]1C/C=C\C[C@H](CC(=O)N(CCO)Cc2ccccc2)C(=O)NCCOC1=O | -6 | 4 | 3 | i | nt
COc1cccc(-c2ccc3c(N)c(C(=O)NC4CC4)sc3n2)c1 | -2 | -5 | 38* | i | nt
N=C1/C(=C/c2ccc(-c3cccc(C(=O)O)c3)o2)C(=O)N=C2SC(CC(=O)N3CCOCC3)=NN12 | -5 | 3 | -19 | i | nt
CC(=O)c1ccc(-c2cccc(-c3nc4ccccn4c3NC3CCCCC3)c2)cc1 | -8 | 1 | 26* | i | i
CSc1ccc(/C=N/NC(=O)c2cc(O)cc(O)c2)cc1 | 3 | -5 | 4 | i | nt
O=C(CSc1cccc2cccnc12)N/N=C/c1cccc(O)c1 | -1 | -10 | 43* | i | i
CCCC1=C(C(=O)OCC)C(c2ccc(O)cc2)n2ncnc2N1 (stereo not drawn) | -1 | 2 | 1 | i | nt
